Many of the other results were omitted from the sample, so hits are more common in it than they were.
ClpP mod = qHTS Assay for Activators of ClpP | Potency, µM (top dose mostly 57.5 µM) | AID 651965, 2013 | ATP-dependent Clp protease proteolytic subunit (Bacillus subtilis (strain 168)), P80244 | purified B. subtilis ClpP, FRET peptide cleavage, 20 min | hit rate 1.9% among 340,000; active = well fitted falling curve with a large enough effect; inconclusive = small, poorly fitted or top-dose-only effect; inactive = no such curve, though single readings can be large or run the other way; also: the source files actives as falling curves though it sought activators and does not explain the sign; nearly all actives have a fitted effect of over 65% in size
Target sequence (P80244 whole entry, looked up): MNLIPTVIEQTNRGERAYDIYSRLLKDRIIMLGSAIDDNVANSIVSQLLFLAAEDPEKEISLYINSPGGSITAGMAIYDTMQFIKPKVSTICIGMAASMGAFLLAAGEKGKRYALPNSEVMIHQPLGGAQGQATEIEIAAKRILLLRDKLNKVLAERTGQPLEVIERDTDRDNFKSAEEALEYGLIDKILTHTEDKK
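Purified B. subtilis ClpP, 10 microg/mL final in Tris/HCl pH8 with KCl, BSA, glycerol and Tween-20, cleaved an Abz/nitrotyrosine-quenched decapeptide. Fluorescence (ex 320, em 430) was read at 0 and 20 min at room temperature. Delta was normalized to 5.8 microM ADEP and DMSO/no-enzyme controls.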
ASM inhibitor = inhibitors of human secretory acid sphingomyelinase. P17405. placental ASM, HMU-PC fluorogenic substrate, 60 min. Potency, µM (series often up to 57.5 µM), usual class: inhibitors. hit rate 0.006% among 340,000
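Human placenta-derived ASM enzyme was preincubated with compound for 10 minutes at room temperature, then given fluorogenic substrate HMU-PC0 (9 uM final) for 60 minutes at 37 °C; a pH 10 stop preceded fluorescence reading at Ex 386/Em 447 nm.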
RGS4 inh = human RGS4 inhibition; Potency, µM (highest dose often 114 µM), usual class: inhibitors; Transcreener GDP fluorescence polarization, RGS4-accelerated GTP hydrolysis; P49798; hit rate 0.039% among 390,000; also: nearly all actives have a fitted effect of over 75% in size
Target sequence (P49798 whole entry, looked up): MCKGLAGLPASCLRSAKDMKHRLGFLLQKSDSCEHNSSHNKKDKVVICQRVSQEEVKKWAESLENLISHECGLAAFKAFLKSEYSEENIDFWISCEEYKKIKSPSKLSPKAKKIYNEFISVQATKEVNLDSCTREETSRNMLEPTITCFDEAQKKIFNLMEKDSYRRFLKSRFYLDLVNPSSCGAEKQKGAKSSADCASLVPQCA
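MLSMR compounds (23 nl, pin-transferred) preincubated 10 min at room temperature with a 500nM (2x) first reagent, then RGS4 at 900nM (2x) plus Transcreener GDP mix added; fluorescence polarization (620/688 nm) read before and after 90 min at 30 °C.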
LDHA block = blocks human lactate dehydrogenase A | P00338 | purified LDHA, NADH/diaphorase-resazurin fluorescence; hits give low values | activity change, % (values are at about 110 or 230 µM) | hit rate 0.15% among 480,000 | AID 1347041; in the data active = activity change below about -30%; inconclusive = mostly about -25% to -30%
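Enzyme activity of human lactate dehydrogenase 5 (2 nM; 0.06 mM NADH, 0.2 mM pyruvate, 5 min, RT) is measured via a resazurin/diaphorase fluorescence readout of residual NADH.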
Mito fusion yeast = mitochondrial division inhibition or fusion activation; S. cerevisiae fusion-defective mutant growth rescue, CellTiterGlo 48 h; Potency, µM (titrated, usually from 46.1 µM), usual class: activators; hit rate 0.23% among 320,000; AID 485298; also: nearly all actives have a fitted effect of over 45% in size
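Compounds are tested for their ability to restore growth of mitochondrial fusion-defective yeast strains at non-permissive 37C in YPEG medium over 48 hours. Viability is quantified by luciferase luminescence.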
mIDH1 inhibitor = inhibitors of human mutant IDH1 R132H; Potency, µM (titrated, usually from 76.6 µM), usual class: inhibitors; IDH1-R132H enzyme, NADPH consumption, diaphorase/resazurin fluorescence; hit rate 0.093% among 390,000; O75874; also: nearly all actives have a fitted effect of over 65% in size
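IDH1-R132H (0.5 ug/mL dispensed) in pH 7.5 Tris buffer was preincubated 30 min with compound, then given a substrate mix of 0.016 mM NADPH and 2 mM alpha-KG for 80 min at room temperature; remaining NADPH was read by diaphorase/resazurin fluorescence.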
Numbers stand for hits; i = inactive; ? = inconclusive; nt = no result shown; ! = not confirmed by another sample; [ ] = dose if it differs, or a comment. Unless noted, calls follow the shape of the dose curve; as a rule, active = well fitted curve in the direction sought with a large enough effect; inconclusive = small, poorly fitted or top-dose-only effect, or another doubt; inactive = no such curve, though single readings can be large; an effect the other way counts as inactive or inconclusive.

SMILES | ClpP mod | ASM inhibitor | RGS4 inh | LDHA block | Mito fusion yeast | mIDH1 inhibitor
CCOCCCNC(=S)N1CCC(C(=O)c2ccc(C)cc2)CC1 | 31.6µM | i | i | i | i | i
CCOc1ccc(C(C)NC(=O)CCC(=O)O)cc1 (stereo not drawn) | 28µM | i | i | i | i | i
COc1ccc(S(=O)(=O)N2CCN(c3ccccc3)CC2)cc1-c1noc(C(C)(C)C)n1 | nt | nt | nt | i | nt | nt
CCCN(CCC)C(=O)c1cc2c(=O)n3cccc(C)c3nc2n1C | i | nt | i | i | nt | i
CCOc1ccc(C(=O)NCC(=O)OCc2c(F)cccc2Cl)cc1 | 28µM | i | i | i | i | i
CCC(NC(=O)C(C)(C)C)c1ccccc1 (stereo not drawn) | nt | nt | nt | i | nt | nt
Cc1ccc2c(C)nc(N/C(N)=N/S(=O)(=O)c3ccccc3)nc2c1 | 28.2µM | nt | i | i | i | i
COc1cc2c(cc1NC(=S)Nc1ccccc1C)oc1ccccc12 | i | i | i | i | i | i
Cc1cccc(N2CCN(C(=O)COc3cccc4c3OC(C)(C)C4)CC2)c1C | i | i | i[11.4 µM] | i | 16µM | i
CCOC(=O)N/N=C/c1cn(CCCOc2ccccc2)c2ccccc12 | 28.2µM | i | i | i | i | i
COc1ccc(C2C3=C(CCCC3=O)Nc3c(-c4ccccc4)c(C)nn32)cc1 (stereo not drawn) | ? | i | i | i | i | i
Cc1cc(Cl)ccc1OC(C)C(=O)N/N=C(\CCC(=O)O)c1ccccc1 (stereo not drawn) | nt | nt | nt | i | nt | nt
COc1cccc(C=Nc2ccccc2C(=O)Nc2ccccc2)c1O | 22.4µM | i | i | i | i | i
O=C(c1ccco1)N1CCC(C(=O)N2CCN(C(=O)c3ccco3)CC2)CC1 | nt | nt | nt | i | nt | nt
O=C(NC1CCC(O)CC1)c1ccc(-c2ccc(Cl)cc2)o1 (stereo not drawn) | 25µM | i | i | i | i | i
CC(=O)/C=C1\C(=O)N(C)c2ccccc21 | nt | nt | 19µM | nt | i | nt
Cc1oc(-c2nc(C#N)c(NCc3cccnc3)o2)cc1S(=O)(=O)N(C)C | nt | nt | nt | i | nt | nt
Cc1cc(C(=O)OCC(=O)N2CCc3ccccc32)c(C)o1 | i | i | i | i | i | i
CCNC(=O)/C(C#N)=C/c1c(N2CCN(c3ccc(OC)cc3)CC2)nc2c(C)cccn2c1=O | nt | i | i | i | i | i
Cc1cc(NC(=O)c2cc(-c3ccc(C)c(C)c3)nc3ccccc23)no1 | 13µM | i | i | i | i | i
Cc1ccc(S(=O)(=O)/N=C(\N)Nc2nc(C)c3ccc(C)cc3n2)cc1 | ? | i | i | i | i | i
Cc1cc(C)n(CC(O)Cn2c(C)c(C)c3ccccc32)n1 (stereo not drawn) | 31.6µM | i | i | i | i | i
CC(=O)Nc1c(S(=O)(=O)c2ccc(C)cc2)c(C)c(C)n1Cc1ccccc1 | nt | nt | nt | i | nt | nt
Cc1ccc(-c2csc3ncn(Cc4nc(C(C)C)no4)c(=O)c23)cc1 | nt | nt | nt | i | nt | nt
COC(=O)c1sccc1NC(=O)c1cc2c(s1)CCCC2 | 35µM | i | i | i | i | i
SMILES | ClpP mod | ASM inhibitor | RGS4 inh | LDHA block | Mito fusion yeast | mIDH1 inhibitor
Cc1cccc(NC(=O)CSc2nnc(C)c(=O)n2N)c1 | nt | i | i | i | i | i
COC(=O)c1ccc(NC(=O)C2CC2)o1 | 14.1µM | i | i[11.4 µM] | i | i | i
COc1cccc(NC(=O)C(OC(=O)/C=C/c2ccc3c(c2)OCO3)c2ccccc2)c1 (stereo not drawn) | 32µM | i | i | i | i | i
COc1ccccc1-c1cc2ccccc2[nH]1 | 39.8µM | i | i | i | i | i
CCC(C(=O)Nc1ccccc1OC)n1cnc2c1c(=O)n(C)c(=O)n2C (stereo not drawn) | nt | nt | nt | i | nt | nt
Cn1c(=O)c2c(ncn2CC(=O)NC2(C)CCS(=O)(=O)C2)n(C)c1=O (stereo not drawn) | nt | nt | nt | i | nt | nt
COc1ccccc1C(=O)Nc1ccc(-c2cc(C(F)(F)F)nn2-c2ccccc2)cc1 | 22µM | nt | i | i | nt | i
Cc1nn(Cc2ccc(Cl)cc2Cl)c(C)c1NS(=O)(=O)c1c(C)nn(C(F)F)c1C | nt | nt | nt | i | nt | nt
CSc1nnc(-c2sc3cc(C(F)(F)F)cnc3c2-c2ccccn2)n1C | 28µM | i | i[11.4 µM] | i | i | i
O=c1cc(-c2ccccc2)nc2n(Cc3cccc(F)c3)c3ccccc3n12 | nt | nt | nt | i | nt | nt

Assay outcomes (PubChem BioAssay)
